Test results published in PubChem BioAssay AID1030 (National Center for Advancing Translational Sciences (NCATS), 2008).
Hit rate of the full screen: of about 220,000 compounds, about 16,000 (7.3%) were called active. About 25% were inconclusive and are not listed. Many of the other results were omitted from the sample, so actives are more common in it than they were. A number with no mark means an inactive call. The call rests on the fitted dose curve; in most records, active means well fitted inhibition curve with a large enough effect (not every such curve was filed as active); inconclusive means small, poorly fitted or top-dose-only effect, or another doubt; inactive means no such curve, though single readings can be large or run the other way.

biological target: Aldehyde dehydrogenase 1A1 (Homo sapiens) (UniProt P00352); assay: qHTS Assay for Inhibitors of Aldehyde Dehydrogenase 1 (ALDH1A1); settings: Purified ALDH1A1, NADH fluorescence, propionaldehyde substrate; series mostly up to 75.3 µM; activity, negative = inhibition: at the top concentration;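 on activity, negative = inhibition: plate controls were no enzyme wells and a reference inhibitor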
Potency means the concentration at half of the fitted maximal effect.

Aldehyde dehydrogenase 1A1 (Homo sapiens), sequence (P00352 whole entry, looked up): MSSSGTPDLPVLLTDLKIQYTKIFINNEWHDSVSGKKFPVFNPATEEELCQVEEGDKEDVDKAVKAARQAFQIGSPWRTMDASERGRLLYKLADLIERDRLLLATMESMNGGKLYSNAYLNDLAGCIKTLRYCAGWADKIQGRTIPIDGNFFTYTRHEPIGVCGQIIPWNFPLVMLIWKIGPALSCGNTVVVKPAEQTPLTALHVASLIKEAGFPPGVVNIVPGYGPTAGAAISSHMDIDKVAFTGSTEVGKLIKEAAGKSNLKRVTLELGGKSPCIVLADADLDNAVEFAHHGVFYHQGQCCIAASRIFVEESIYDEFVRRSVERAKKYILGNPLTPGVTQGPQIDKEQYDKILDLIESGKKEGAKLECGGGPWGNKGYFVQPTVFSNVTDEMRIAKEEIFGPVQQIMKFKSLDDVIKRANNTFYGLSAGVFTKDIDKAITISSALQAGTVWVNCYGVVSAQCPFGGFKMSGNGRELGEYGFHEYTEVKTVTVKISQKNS

| Structure (SMILES) | Potency | activity, negative = inhibition |
| --- | --- | --- |
| O=C(Cc1ccc(F)cc1)N1CCN=C1SCc1cccc([N+](=O)[O-])c1 | – | -8.83% |
| CC(C)NC(=S)N1CCN(C(c2ccccc2)c2ccccc2)CC1 | 10 µM (active) | – |
| O=C(CN1CCN(c2ncccn2)CC1)Nc1ccccc1C(F)(F)F | – | 3.02% |
| CCCCNc1nc2c(c(=O)[nH]c(=O)n2C)n1CCOc1ccccc1 | – | 6.54% |
| CC1CC(C)CN(CC(=O)Nc2ccc(S(N)(=O)=O)cc2)C1 (configuration not stated) | 8.91 µM (active) | – |
| COc1ccccc1-c1nnc(NC(=O)c2cccc(N3C(=O)CCC3=O)c2)o1 | – | -5.89% |
| CCOC(=O)c1c(CN(C)C)n(-c2ccccc2)c2cc(Br)c(O)cc12 | – | -4.14% |
| O=C(c1cccc(S(=O)(=O)N2CCCC2)c1)N(Cc1ccco1)C1CCS(=O)(=O)C1 (configuration not stated) | – | -11% |
| O=c1cc(O)c(-c2cccc(C(F)(F)F)c2)c(Cl)[nH]1 | – | 4.13% |
| Cc1cc(NC(=O)Nc2ccccc2[N+](=O)[O-])no1 | – | -5.73% |
| Fc1ccccc1Cn1cnc(NC(=S)NCCc2ccccc2)n1 | – | 0.197% |
| Cc1ccc(-c2csc(NNC(=O)c3ccccc3)n2)cc1 | – | -4.96% |
| O=C1CCC(CCC(=O)N2CCCC(C(=O)c3ccc(Cl)cc3)C2)=NN1 (configuration not stated) | – | 17.7% |
| CC(=O)Nc1nc2ccccc2n1Cc1ccc(C)cc1 | – | 0.717% |
| CN1C(=O)/C(=C\c2cc(Br)cs2)c2ccccc21 | – | -2.78% |
| O=C(CN(C(=O)c1csnn1)c1cccc(F)c1)NCc1ccc(F)cc1 | – | 5.3% |
| Cc1nnc(SCC(=O)N2c3ccccc3C(C)(c3ccc(Cl)cc3)CC2(C)C)s1 (configuration not stated) | – | 3.67% |
| O=C(CSc1nc(C2CC2)nc2ccccc12)Nc1ccc2c(c1)OCCO2 | – | 3.13% |
| ClC1(Cl)CC1CSc1ncn[nH]1 (configuration not stated) | – | 2.15% |
| CNC(=O)COc1ccc(S(=O)(=O)Nc2ccccc2)cc1 | – | -2.45% |
| CS(=O)(=O)N1CCN(C(=O)Cc2ccccc2)CC1 | 8.91 µM (active) | – |
| CC(C)(C)c1nc2ccccc2c(=O)n1N1C(=O)c2ccccc2C1=O | – | -5.76% |
| Cc1nccc(-c2ccc(-n3c(C)ccc3C)cc2)n1 | – | -3.39% |
| Cc1noc(C)c1/C=N/Nc1ccc2ccccc2n1 | – | -3.62% |

| Structure (SMILES) | Potency | activity, negative = inhibition |
| --- | --- | --- |
| COc1ccc(/C=C(/NC(=O)c2ccc(C)cc2)c2nc3ccccc3[nH]2)cc1OC | – | 0.538% |
| O=C(Nc1cccc([N+](=O)[O-])c1)Nc1ccc(Cl)cn1 | – | 11.7% |
| Cc1noc(C)c1CCC(=O)O | – | 13.5% |
| Cc1ccc(-c2n[nH]c(=S)n2/N=C/c2cc3c(cc2[N+](=O)[O-])OCO3)cc1 | – | -17.2% |
| CCOc1ccc(CN2CCN(Cc3ccc(C)o3)CC2CCO)cc1 (configuration not stated) | – | -0.485% |
| CCCOc1ccc(N2C(=O)CC(N(CCc3ccc(S(N)(=O)=O)cc3)C(C)=O)C2=O)cc1 (configuration not stated) | – | -10.9% |
| Cc1ccccc1-c1n[nH]c(=S)n1/N=C/c1ccc(-c2ccccc2Br)o1 | 14.1 µM (active) | – |
| CN(C)S(=O)(=O)c1ccc(NC(=O)N2CCOCC2)cc1 | – | 7.69% |
| COc1cccc(N(CC(=O)N2CCc3ccccc3C2)S(C)(=O)=O)c1 | – | 3.68% |
| NC1=NC2(CCCCC2)N(c2ccc(F)cc2F)C(N)=N1 | – | 7.42% |
| CCN(c1ccccc1)S(=O)(=O)c1cccc(C(=O)O)c1 | – | 13.3% |
| CCn1cnc2scc(-c3ccc(C)c(C)c3)c2c1=O | – | -6.88% |
| C=CCn1c(-c2ccc3[nH]c(C)c(C)c3c2)n[nH]c1=S | 12.6 µM (active) | – |
| Cc1cc(C)n(-c2nc(C(F)(F)F)nc3ccccc23)n1 | – | 4.02% |
| Cc1ccnc(NC(=O)c2ccoc2C)c1 | – | 7.63% |
| CC(C)(C)[C@H]1C=C(C(=O)NCc2ccccc2)O[C@@H](OCc2ccc(CO)cc2)C1 | – | -0.163% |
| O=C(COC(=O)c1ccncc1)c1ccccc1 | – | -0.468% |
| COc1cccc(CNC(=O)CCN2C(=S)NC(C)(C)CC2C)c1 (configuration not stated) | – | -4.03% |
| Cc1cccc(C)c1NC(=O)C1(C)c2cccc[n+]2CC(=O)N1Cc1cccs1 (configuration not stated) | – | 15.2% |
| Cc1nnc(CN(C)Cc2cn[nH]c2-c2ccc(-c3ccccc3)cc2)o1 | 12.6 µM (active) | – |
| Cc1ccc(CN2CCC(N3CCC(C(=O)NCC4CCCO4)CC3)CC2)o1 (configuration not stated) | – | -0.497% |
| Fc1ccccc1COc1ccccc1CNCc1ccncc1 | inactive | – |
| CN1CCN(CC#CCC2(O)c3ccccc3-c3ccccc32)CC1 | – | -5.97% |
| Cc1ccc(N(C(=O)Cc2cccs2)C2C=CS(=O)(=O)C2)cc1Cl (configuration not stated) | – | -10.7% |

| Structure (SMILES) | Potency | activity, negative = inhibition |
| --- | --- | --- |
| CCN(CC)C(=O)Oc1ccc(Br)cc1C(=O)Nc1ccc(F)c(Cl)c1 | – | 4.26% |
| Cc1ccccc1NC(=O)Cc1nnc(SCC(=O)N2CCN(c3ccccc3)CC2)n1C | – | 0.43% |
| C=CCNc1nc(Nc2ccc(Cl)cc2)nc(OC)n1 | – | 5.03% |
| Cn1cc(CN2CCCC(CO)C2)c(-c2ccc(Oc3ccccc3)cc2)n1 (configuration not stated) | – | -3.15% |
| O=C(C(=O)N1CCc2ccccc2C1)N1CCc2ccccc2C1 | – | 8.43% |
| Cc1cc(C)nc(/N=C2\NC(=O)CC(C(=O)O)N2c2ccc(Cl)cc2Cl)n1 (configuration not stated) | – | 13.7% |
| Cc1cccc(N=Nc2c(C)[nH]n(-c3ccccc3)c2=O)c1 | – | 0.918% |
| CC/C=C/C/C=C/C/C=C/CCCCCCCC(=O)OCC | 1.12 µM (active) | – |
| Cc1c(C(=O)N/N=C/c2ccccc2)[nH]c2c([N+](=O)[O-])cccc12 | – | 8.46% |
| Cc1cc(Cl)ccc1OCCCC(=O)NCc1ccccn1 | – | 5.45% |
| CC(C)(C)n1nnnc1C(c1ccc(F)cc1)N1CCN(Cc2ccc3c(c2)OCO3)CC1 (configuration not stated) | – | -1.16% |
| CNS(=O)(=O)c1ccc(NC(=O)C2CC(=O)N(c3ccc(Cl)cc3)C2)cc1 (configuration not stated) | – | 5.48% |
| CCN(CC)S(=O)(=O)c1cccc(C(=O)Nc2ccccc2)c1 | – | -7.46% |
| COc1ccc(NC(=O)/C(Cl)=C(/Cl)S(=O)Cc2ccc(C)cc2)cn1 (configuration not stated) | 5.01 µM (active) | – |
| Cc1cc2ccccc2n1CCC(=O)O | – | 10.7% |
| C[N+]1(CC(O)COc2ccccc2)CCN(C(=O)c2ccc([N+](=O)[O-])cc2)CC1 (configuration not stated) | – | 9.82% |
| S=C(NCc1ccc2c(c1)OCO2)NCc1ccco1 | 20 µM (active) | – |
| CC1=C(C(N)=O)C(c2ccc3c(c2)OCO3)n2nc(-c3cccc(C)c3)nc2N1 (configuration not stated) | 3.55 µM (active) | – |
| CCOC(=O)NNC(=O)c1ccc(Cl)cc1 | – | -3.42% |
| CCn1c(O)c(N=NC2=NC(=O)CS2)c2cc(C)ccc21 | 14.1 µM (active) | – |
| CS(=O)(=O)c1ccc2nc(NC(=O)C3C4C=CC(C4)C3C(=O)O)sc2c1 (configuration not stated) | 5.62 µM (active) | – |
| COC(=O)c1ccc(NC(=S)NN2CCOCC2)cc1 | – | -0.42% |
| O=C(NC(=S)Nc1ccc2oc(=O)ccc2c1)c1ccc(-c2cccc(Cl)c2Cl)o1 | 11.2 µM (active) | – |
| COc1ccc(NC(=S)NCCN2CCC(C)CC2)cc1 | – | 0.486% |
